About 83,000 compounds went through this panel and 20% of them were active in at least one assay; those are over-represented in the sample as a whole.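 Activity criterion: percent growth below 10, measured after cells in 96-well plates were exposed to a single compound concentration for 48 hours.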 Values without a mark were called inactive. The source made the active and inactive calls.
Each compound was assayed on HL-60(TB) leukemia (assay: NCI-60 one-dose screen, 48 h (100 = growth as untreated, 0 = no growth, -100 = all killed)). Details: 10 µM unless noted.

| SMILES | growth |
| --- | --- |
| Cn1nc(C(F)(F)F)c(-c2ccc(Cl)c(C(F)(F)F)c2)c1-c1ccc(OCc2ccc(Cl)cc2)cc1O | 9.3% (active) |
| O=C(Cc1ccc(/C=C/C(=O)c2nccs2)cc1)Nc1ccccc1 | 75% |
| CCN1Cc2nc3sc(C)c(C)c3c(=O)n2C=C1C | 1.07% (active) |
| CC(Sc1ccccc1)C(=O)O (stereo not given) | 143% |
| O=C(OCc1ccc2c(Cl)cc(Cl)c(O)c2n1)N1CCN(C(=O)c2cc3ccccc3[nH]2)CC1 | 31% |
| O=C(c1ccccc1)c1ccc(N2C(=O)C3C4c5ccccc5C(/C=C/C(=O)c5ccccn5)(c5ccccc54)C3C2=O)cc1 (stereo not given) | 30% |
| Cc1cc(NCCCNc2ccnc3cc(Cl)ccc23)nc(N2CCN(C)CC2)n1 | 15.7% |
| O=C(CSc1nnc(-c2cc(-c3ccccc3)nc3ccccc23)n1-c1ccccc1)Nc1ccc(C(=O)/C=C/c2ccc(Cl)cc2)cc1 | 89% |
| O=c1[nH]c(=O)n(C2CC(O)C(CO)O2)cc1CO (stereo not given) | 107% |
| O=C(C=C=Nc1ccccc1)C(=O)N=C=Cc1ccccc1 | -26% (active) |
| Fc1cc2[nH]ncc2c2c3c(c(-c4cn[nH]c4C(F)(F)F)nc12)CCCC3 | -9.67% (active) |
| C[C@@H]1O[C@@H](O[C@H]2[C@@H](OC(=O)[C@]34CCC(C)(C)C[C@H]3C3=CC[C@@H]5[C@@]6(C)C[C@H](O)[C@H](O[C@@H]7O[C@H](CO)[C@@H](O)[C@H](O)[C@H]7O)[C@@](C)(CO)[C@@H]6CC[C@@]5(C)[C@]3(C)C[C@H]4O)OC[C@@H](O)[C@@H]2O)[C@H](O)[C@H](O[C@@H]2OC[C@@H](O)[C@H](O[C@@H]3OC[C@](O)(CO)[C@H]3O[C@@H]3OC[C@@H](O)[C@H](O)[C@H]3O)[C@H]2O)[C@H]1O[C@@H]1OC[C@](O)(CO)[C@H]1O | 21.4% |
| CC(CCCC(=O)O)c1ccoc1 (stereo not given) | 97.6% |
| CC(=O)NC(CCc1ccc(Cl)c(Cl)c1)c1cccc(O)c(=O)c1 (stereo not given) | -16.5% (active) |
| COc1ccc(Br)c(C=O)c1 | -16.3% (active) |
| O=C(CNC(=O)c1cccc2ccccc12)Nc1ccccc1Oc1ccc(O)cc1 | -13.9% [5 µM] (active) |
| COc1cc2ncnc(Nc3ccc4c(cnn4C(=O)Nc4ccccc4)c3)c2cc1OC | 83.5% |
| CCN(CC)CCC(=O)Nc1ccc(Cn2nnc3c2C(=O)c2nnn(Cc4ccc(NC(=O)CCN(CC)CC)cc4)c2C3=O)cc1 | -36.4% (active) |
| O=C(C(=O)c1ccc2c(c1)OCO2)c1ccc2c(c1)OCO2 | 62.3% |
| O=c1oc2ccc(F)cc2c(=O)n1-c1ccc(F)cc1F | 16.7% |

| SMILES | growth |
| --- | --- |
| c1csc(-c2cnc3nonc3n2)c1 | 1.96% (active) |
| O=C(CSc1ccc(Cl)cc1)Nc1ccc(-c2nc3ccccc3s2)c(Cl)c1 | 63.4% |
| CCOc1cc(NC(=O)c2ccccc2)c(OCC)cc1N | 109% |
| COc1ccc(Br)c2ccccc12 | 88.4% |
| O=C1Nc2ccccc2/C1=C/c1nc2ccccc2c(=O)[nH]1 | 102% |
| Cn1cc(C(=O)c2nc(-c3c[nH]c4ccc(Br)cc34)no2)c2cc(F)ccc21 | 94.7% |
| O=C(c1ccc(-c2ccccc2)cc1)c1ccc([N+](=O)[O-])cc1 | 129% |
| COC(=O)CCCCCN=Cc1c(O)c(O)c(C(C)C)c2cc(C)c(-c3c(C)cc4c(C(C)C)c(O)c(O)c(C=NCCCCCC(=O)OC)c4c3O)c(O)c12 | 15.4% |
| O=C1C=CC(=O)N1C1CCCCCCCCCCC1 | -9.95% (active) |
| CC/C(Cc1ccccc1)=C(\c1ccc(OCCN2CCCC2)cc1)c1ccc(OC(C)=O)cc1 | 71.3% |
| COc1ccc(/C=N/NC(=O)CN2CCN(c3cc4c(cc3F)c(=O)c(C(=O)O)cn4C3CC3)CC2)cc1O | 92% |
| Cn1cc(-c2csc(-c3cn(C)c4ncccc34)n2)c2cccnc21 | 95.2% |
| CC(C)(C)OC(=O)N1CCc2c(sc3ncnc(N/N=C/c4cccc5ccccc45)c23)C1 | 11.5% |
| O=C(NNc1ccc(-c2ccccc2)nn1)c1ccc(F)cc1 | 96.7% |
| Cc1ccc2[nH]c(=O)c3c(c2c1)Oc1ncn2nc(-c4ccco4)nc2c1C3c1ccc(Cl)cc1 (stereo not given) | 96.8% |
| Cc1ccc2nc(-c3ccc(OCC(=O)N=Nc4c(O)[nH]c5ccccc45)cc3)[nH]c2c1 | 88.9% |
| O=[N+]([O-])c1ccc(C2CC(c3ccccc3)=Nc3ccccc3S2)cc1 (stereo not given) | 36.1% |
| CCN(CC)CCOc1ccc(Nc2ncc3cc(-c4ccc(O)cc4)c(=O)n(C)c3n2)cc1 | 40.2% |
| O=C(NN1C(=O)c2cc(C(=O)O)c(C(=O)O)cc2C1=O)c1ccncc1 | 109% |
| COc1cccc2c1C(=O)c1c(O)c3c(c(O)c1C2=O)C[C@@](O)(/C(C)=N/NC(=O)c1ccc(Cl)cc1)C[C@@H]3OC1CC(N)C(O)C(C)O1 (stereo not given in full) | -53.4% (active) |

Reference: PubChem BioAssay (NCI)
